According to PubChem BioAssay AID2553 (Johns Hopkins Ion Channel Center, 2010):
The whole screen tested about 310,000 compounds, of which about 3,300 (1.1%) were called active.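 Rule for the calls: active = B-score under library mean minus 3 SD, initial fluorescence not abnormally high, positive integrated signal ratio; inactive = the rest.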 The sample as a whole holds a higher share of actives than the screen did.

Molecular target: Short transient receptor potential channel 6 (Mus musculus) (UniProt Q61143)
Sequence (Q61143 whole entry, looked up): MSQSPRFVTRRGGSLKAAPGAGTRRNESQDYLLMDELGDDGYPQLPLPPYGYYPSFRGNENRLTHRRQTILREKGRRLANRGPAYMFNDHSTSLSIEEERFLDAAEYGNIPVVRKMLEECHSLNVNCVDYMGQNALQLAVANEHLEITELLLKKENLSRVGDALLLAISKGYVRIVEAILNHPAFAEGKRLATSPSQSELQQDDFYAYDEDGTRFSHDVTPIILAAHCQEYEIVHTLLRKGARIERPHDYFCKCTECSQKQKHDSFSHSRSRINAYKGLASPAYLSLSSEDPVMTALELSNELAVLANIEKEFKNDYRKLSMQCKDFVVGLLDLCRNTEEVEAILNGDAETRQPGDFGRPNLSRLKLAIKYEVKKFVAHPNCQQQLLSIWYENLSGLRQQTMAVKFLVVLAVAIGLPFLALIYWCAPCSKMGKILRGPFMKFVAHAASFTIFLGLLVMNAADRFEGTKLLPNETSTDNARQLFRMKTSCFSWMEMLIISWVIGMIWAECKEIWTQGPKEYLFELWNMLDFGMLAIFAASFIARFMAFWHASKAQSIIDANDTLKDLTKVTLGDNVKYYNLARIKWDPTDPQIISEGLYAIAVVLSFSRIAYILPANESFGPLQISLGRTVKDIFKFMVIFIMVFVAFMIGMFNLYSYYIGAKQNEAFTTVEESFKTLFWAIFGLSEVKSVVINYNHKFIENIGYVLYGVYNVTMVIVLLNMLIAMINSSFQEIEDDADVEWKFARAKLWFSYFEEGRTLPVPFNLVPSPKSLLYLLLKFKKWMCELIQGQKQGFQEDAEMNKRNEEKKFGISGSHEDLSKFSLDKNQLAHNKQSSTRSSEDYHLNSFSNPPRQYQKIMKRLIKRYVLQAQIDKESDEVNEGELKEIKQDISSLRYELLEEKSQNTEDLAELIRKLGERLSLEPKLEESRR
Test: mouse TRPC6 channel inhibitors, primary screen, cell-based, HEK293, membrane potential dye (AID 2553);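 for B-score: B-score derived from integrated fluorescence ratio over the kinetic read; more negative B-score means stronger inhibition of depolarization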
Details: ACh-evoked depolarization, at 10 µM; hits give low values

B-score, active:
S=C(NCc1ccc(Cl)cc1)NC12CC3CC(CC(C3)C1)C2 -5.21
CCN(CC)CCNc1nc(-c2ccc(OC(F)F)cc2)c(C)s1 -6.16
C=C(C)c1cccc(C(C)(C)NC(=O)NCCN(CC)CC)c1 -8.39
CC(C)CCNc1nc(N2CCCC2)c2c(c1C#N)CCN(C)C2 -6.63
Cc1nnc(SCc2ccc(C(=O)c3ccc(Cl)cc3)o2)n1-c1ccccc1 -6.02
O=C1CN(C(=O)c2ccccc2F)C(c2ccc(F)cc2)c2cc(F)ccc2N1 (configuration not stated) -5.3
Cc1cccc(NC(=S)NCCN(C2CCCCC2)C2CCCC2)c1 -5.75
CCOC(=O)N1CCC(O)(c2cc(C)c(C)cc2C)CC1 -9.52
C/C(=N\Nc1nc2ccccc2[nH]1)c1cccs1 -13.6
O=C(NNS(=O)(=O)c1ccc(Cl)cc1)C1CCN(Cc2ccccc2)CC1 -7.9
CCOC(=O)N1CCN(C(=O)COc2ccc3oc4c(c3c2)CCCC4)CC1 -5.45
CCOc1nc(NCCN2CCOCC2)nc(Nc2ccc(C)cc2)n1 -5.49
c1ccc(C2c3[nH]c4ccccc4c3CCN2Cc2cccn2-c2cccnc2)nc1 (configuration not stated) -6.75
CC(NC(=S)Nc1ccc(OC(F)F)cc1)c1ccc(F)cc1 (configuration not stated) -5.09
O=C(c1ccc(-n2cnnn2)cc1)N1CCN(C(c2ccccc2)c2ccccc2)CC1 -5.27
COc1ccccc1OCCNCC(O)COc1cccc2[nH]c3ccccc3c12 (configuration not stated) -7.01
CCC(C)(C)NC(=O)CN(C(=O)CCC(=O)Nc1nccs1)c1ccc2c(c1)OCO2 -5.2
CCN(CC)S(=O)(=O)c1ccc(N2CC(C(=O)NCc3cccnc3)CC2=O)cc1 (configuration not stated) -6.5
COc1cc2c(cc1OC)C(/C=C/c1ccco1)=NCC2 -5.37
COc1ccc(C(=O)C2CCCN(Cc3cccn3-c3ccccn3)C2)c(C)c1 (configuration not stated) -12.5

B-score, inactive:
CN(N)c1nc(N2CCCC2)nc(N2CCCC2)n1
O=S(=O)(Nc1ccccc1Br)c1cccs1
O=C(c1cnc(Cl)c(Cl)c1)N1CCN(S(=O)(=O)c2ccc(F)cc2)CC1
CCC(C)(C)c1ccc(OCC(=O)N(C)C)c(C(C)(C)CC)c1
Cc1cccn2c(=O)c3cc(C(=O)NCCN4CCOCC4)c(=N)n(Cc4cccnc4)c3nc12
O=C(CNCCC1=CCCCC1)Nc1ccccc1N1CCCCCC1
COc1ccc(CCn2c(=N)c(C(=O)NCC3CCCO3)cc3c(=O)n4cccc(C)c4nc32)cc1OC (configuration not stated)
CCCc1cc(=O)oc2c(C)c(OCC(=O)N3CCC(C(=O)O)CC3)ccc12
Cc1onc(C(=O)NN)c1C(=O)N1CCN(C(c2ccccc2)c2ccccc2)CC1
CCc1ccc(/C=N/NC(=O)c2ccc(OC3CCCC3)cc2)s1
Cc1cc(OCc2ccc(C(=O)Nc3ccc(C(=O)O)cc3)o2)ccc1Cl
COC(=O)Cn1c2ccc(C)cc2c2nc(C)sc21
CC(C)CCOc1ccc(C(=O)C[N+]2(C)CCOCC2)cc1
CC12C(=O)N(c3ccccc3)C(=O)C1C(c1ccccc1)N1CCCN12 (configuration not stated)
CSc1nnc(-c2ccc(C(F)(F)F)cn2)o1
CN1CC(c2ccccc2)C2(COc3ccccc3C2=O)C12C(=O)Nc1ccccc12 (configuration not stated)
Cc1ccccc1NC(=O)Nc1ccccc1N1CCCCC1
COCC(=O)Nc1cc(C(=O)OC)cc(C(=O)OC)c1
CC(=O)NS(=O)(=O)c1ccc2c(c1)Cc1cc(S(=O)(=O)NC(C)=O)ccc1-2
Cn1c(=O)c2c(nc(NCCNC(=O)c3ccco3)n2Cc2ccccc2F)n(C)c1=O
CN(CC(=O)Nc1ccc(N2CCOCC2)cc1)CC(=O)Nc1ccccc1[N+](=O)[O-]
O=C(COc1ccccc1)Nc1ccc(N2CCN(C(=O)c3cccs3)CC2)cc1
CCCCOc1ccc(NC(=O)[C@@H]2CCCN2C(=O)C2CCN(S(=O)(=O)c3ccc(C)cc3)CC2)cc1
NC(=O)C1=C[C@H](c2csc3ccccc23)C[C@H](OCc2ccc(CO)cc2)O1
CC1=NN(c2ccccc2)C(=O)C1C(=O)c1ccc([N+](=O)[O-])cc1 (configuration not stated)
CCN(CCCNC(=O)c1ccc2c(c1)NC(=O)CN2C)c1cccc(C)c1
CCN1C(=S)N[C@@H](CCc2ccccc2)[C@H](C(=O)OC)[C@H]1C
CCOC(=O)N1CCN(C(=O)COc2ccc(Cl)cc2C)CC1
CCOC(=O)c1cc(NC(=O)c2ccc(Cl)cc2)c(=O)oc1-c1ccccc1
Cc1ccc(SCC(=O)NNC(=O)c2ccc(S(C)(=O)=O)cc2)cc1
CC1=C[C@H]2Cc3cc(C)cc(C)c3S(=O)(=O)[C@@H]2C=C1
COC(=O)c1ccc(CNC(=O)C2CCC(=O)N(Cc3ccccn3)C2)cc1 (configuration not stated)
COc1ccccc1CCNC(=O)C(=O)NCCC1CCCCN1S(=O)(=O)c1cccs1 (configuration not stated)
O=C(CN1CCN(C(=O)C2CCCO2)CC1)Nc1c(Cl)cccc1Cl (configuration not stated)
COc1ccc(-c2cc(C3CCN(c4ncccc4[N+](=O)[O-])CC3)[nH]n2)cc1
c1ccc(-c2cnc(CN3CCN(c4ccccc4)CC3)o2)cc1
Cc1[nH]c2c(C(=O)N3CCCC(CCC(=O)NCc4ccccc4F)C3)cccc2c1C (configuration not stated)
CCOc1ccccc1-c1cc(C(=O)N/N=C(\C)c2cccnc2)c2ccccc2n1
Cc1cccn2c(=O)c3cc(C#N)c(=NC(=O)c4cccnc4)n(CC4CCCO4)c3nc12 (configuration not stated)
Cc1ccc(C(=O)N2CC(=O)Nc3ccc(F)cc3C2c2ccc(F)cc2)cc1 (configuration not stated)
CCCCOC(=O)CCCc1ccc([N+](=O)[O-])cc1[N+](=O)[O-]
CCc1ccc(C(=O)NNC(=O)C2CCN(c3ncnc4sc(C)c(C)c34)CC2)cc1
CC(Nc1nc(N2CCN(CCO)CC2)nc2ccccc12)c1ccccc1 (configuration not stated)
COCC(C)NCc1cc(Br)ccc1OC (configuration not stated)
Cc1ccc(NC(=O)CN(C)Cc2ccc(F)cc2)c([N+](=O)[O-])c1
CS(=O)(=O)N1CCN(c2ccc(C(=O)NC3C4CC5CC(C4)CC3C5)cc2[N+](=O)[O-])CC1 (configuration not stated)
CCn1c(C)cc(=O)cc1-c1ccc(Cl)cc1
S=c1[nH]c2ccccc2c2ccccc12
Cc1cc(O)c(C2(O)C(=O)Nc3ccccc32)cc1C (configuration not stated)
O=S(=O)(Nc1nccs1)c1ccc2c(c1)OCCO2
Fc1c(F)c(C(F)(F)F)c(F)c(F)c1N1CCN(c2ccc3nnc(C(F)(F)F)n3n2)CC1
COc1ccccc1Oc1ccc(N2CC(C(=O)OCC(=O)c3ccc(F)cc3)CC2=O)cc1 (configuration not stated)
COc1ccc(-c2ccc3nnc(SCC(=O)Nc4ccc(NC(C)=O)cc4)n3n2)cc1
O=C(CN1C(=O)S/C(=C\c2ccccc2F)C1=O)NCCCn1ccnc1
C=CCOc1ccc(/C=C/C(=O)OCC(=O)NC2CCCCCC2)cc1
COC(=O)[C@@H]1C[C@H]2CC[C@H](O)C[C@H]2N1Cc1ccc(N2CCN(C)CC2)cc1
CC(=O)c1ccc(N2CCN(C(=O)c3ccc4nc[nH]c4c3)CC2)cc1
O=C(CSc1nnc(SCc2ccc(Cl)cc2)s1)N/N=C/c1ccccc1Cl
CCN1CCN(C(C(=O)NC2CCCC2)c2cc3c(cc2[N+](=O)[O-])OCO3)CC1 (configuration not stated)
CC(C)(C)CN1CCNC(=O)C1CC(=O)NC1Cc2ccccc2C1 (configuration not stated)
O=C(CN1CCN(Cc2ccccc2)CC1)NC(c1ccccc1)c1ccccc1
O=C(OCCN1C(=O)c2ccccc2C1=O)Oc1ccccc1
OCCN1CCN(C(=S)c2ccc(-c3ccccc3)cc2)CC1
COc1ccc(C)cc1S(=O)(=O)Nc1cc2c3c(c1)CCC(=O)N3CCC2
COc1ccccc1CN1CCN(C(c2ccccc2)c2ccccc2)CC1
COC(=O)c1cccc(N(C(=O)c2ccco2)C(C(=O)NC2CCCC2)c2ccco2)c1 (configuration not stated)
Cc1nc(C(=O)Nc2ccc(Cl)cc2)sc1C1(C)CC(c2ccccc2)=NO1 (configuration not stated)
CC(=O)Nc1ccc(NS(=O)(=O)c2cc(C)sc2C)cc1
COc1cccc(-n2c(=S)[nH]c3c(oc4ccccc43)c2=O)c1
Cc1nc(SCc2ccc(F)cc2)c([N+](=O)[O-])[nH]1
Cc1nnc(SCC(=O)N2CCN(c3ccccc3)CC2)n1-c1ccccc1
CS(=O)(=O)N(CC(O)Cn1c2ccccc2c2ccccc21)c1cccc2ccccc12 (configuration not stated)
COCCOC(=O)c1sc(=S)n(CCOC)c1N
Cc1cc(=O)[nH]c(SCc2ccc(Cl)cc2)n1
O=C(CSc1nnnn1C1CCCC1)N1CCCCC1
CC(=O)c1ccc(N2Cc3ccccc3C2)cc1
COc1ccc(CNC(=O)CN2CCC(n3nnc4cc(F)ccc43)CC2)cc1
CCCCc1nc(NCc2ccccc2)c(C#N)c2c1CCCC2
CCOC(=O)c1sc2nc(C)[nH]c(=O)c2c1C
CCOC(=O)c1sc(N(Cc2ccccc2)C(=O)CN2C(=O)CN(C)C2=O)nc1C
Cc1c(Br)ccc(NC(=O)COc2ccccc2C(N)=O)c1C
CN(C)CCCN(C(=O)c1ccc(S(=O)(=O)N2CCCCCC2)cc1)c1nc2cc3c(cc2s1)OCCO3
